# Shown are actives, neighbours in structure and some others; about 1.5% of the full set was active somewhere.
# PriA SSB inh = inhibitors of Klebsiella pneumoniae PriA binding to SSB C-terminal tail, primary screen, biochemical, AlphaScreen. PriA–SSB C-terminal tail interaction (Klebsiella pneumoniae). AlphaScreen SSBct-PriA binding, biotinylated peptide. inhibition, % at 33 µM. 0.6% of 430,000 active. AID 1272365, 2023; in the data active means inhibition mostly above about 37%, no sharp cut-off; inactive means mostly below about 20%;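 further: plate controls were negative control peptide for no effect and reference peptide for full effect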
# PrPC surface inh = inhibitors of human cell surface prion protein PrPC, primary screen, cell-based, TR-FRET; Major prion protein (Homo sapiens), P04156; TR-FRET read-out; 0.43% of 370,000 active; inhibition, % at 13.8 µM; in the data active means inhibition above about 24%; further: 0% = median of the test wells and 100% = reference compound wells
# CCHF vOTU inh = CCHFV vOTU protease inhibitors, primary screen, biochemical, Pep-AMC substrate, fluorescence | 0.55% of 370,000 active | Crimean-Congo hemorrhagic fever virus L polyprotein viral ovarian tumor (vOTU) protease … | AID 651958, 2012 | inhibition, % at 11.5 µM; in the data active means inhibition above about 30%; further: 0% = vehicle wells with enzyme and 100% = no enzyme wells
# TcdB GH inh = TcdB glycohydrolase inhibitors, primary screen, biochemical, single point, plate reader. AID 652162, 2013. TcdB glycohydrolase enzymatic assay. Toxin B (Clostridioides difficile), P18177. 0.24% of 350,000 active. inhibition, % at 9.99 µM; in the data active means inhibition above about 10%
# Target sequence (P18177 whole entry, looked up): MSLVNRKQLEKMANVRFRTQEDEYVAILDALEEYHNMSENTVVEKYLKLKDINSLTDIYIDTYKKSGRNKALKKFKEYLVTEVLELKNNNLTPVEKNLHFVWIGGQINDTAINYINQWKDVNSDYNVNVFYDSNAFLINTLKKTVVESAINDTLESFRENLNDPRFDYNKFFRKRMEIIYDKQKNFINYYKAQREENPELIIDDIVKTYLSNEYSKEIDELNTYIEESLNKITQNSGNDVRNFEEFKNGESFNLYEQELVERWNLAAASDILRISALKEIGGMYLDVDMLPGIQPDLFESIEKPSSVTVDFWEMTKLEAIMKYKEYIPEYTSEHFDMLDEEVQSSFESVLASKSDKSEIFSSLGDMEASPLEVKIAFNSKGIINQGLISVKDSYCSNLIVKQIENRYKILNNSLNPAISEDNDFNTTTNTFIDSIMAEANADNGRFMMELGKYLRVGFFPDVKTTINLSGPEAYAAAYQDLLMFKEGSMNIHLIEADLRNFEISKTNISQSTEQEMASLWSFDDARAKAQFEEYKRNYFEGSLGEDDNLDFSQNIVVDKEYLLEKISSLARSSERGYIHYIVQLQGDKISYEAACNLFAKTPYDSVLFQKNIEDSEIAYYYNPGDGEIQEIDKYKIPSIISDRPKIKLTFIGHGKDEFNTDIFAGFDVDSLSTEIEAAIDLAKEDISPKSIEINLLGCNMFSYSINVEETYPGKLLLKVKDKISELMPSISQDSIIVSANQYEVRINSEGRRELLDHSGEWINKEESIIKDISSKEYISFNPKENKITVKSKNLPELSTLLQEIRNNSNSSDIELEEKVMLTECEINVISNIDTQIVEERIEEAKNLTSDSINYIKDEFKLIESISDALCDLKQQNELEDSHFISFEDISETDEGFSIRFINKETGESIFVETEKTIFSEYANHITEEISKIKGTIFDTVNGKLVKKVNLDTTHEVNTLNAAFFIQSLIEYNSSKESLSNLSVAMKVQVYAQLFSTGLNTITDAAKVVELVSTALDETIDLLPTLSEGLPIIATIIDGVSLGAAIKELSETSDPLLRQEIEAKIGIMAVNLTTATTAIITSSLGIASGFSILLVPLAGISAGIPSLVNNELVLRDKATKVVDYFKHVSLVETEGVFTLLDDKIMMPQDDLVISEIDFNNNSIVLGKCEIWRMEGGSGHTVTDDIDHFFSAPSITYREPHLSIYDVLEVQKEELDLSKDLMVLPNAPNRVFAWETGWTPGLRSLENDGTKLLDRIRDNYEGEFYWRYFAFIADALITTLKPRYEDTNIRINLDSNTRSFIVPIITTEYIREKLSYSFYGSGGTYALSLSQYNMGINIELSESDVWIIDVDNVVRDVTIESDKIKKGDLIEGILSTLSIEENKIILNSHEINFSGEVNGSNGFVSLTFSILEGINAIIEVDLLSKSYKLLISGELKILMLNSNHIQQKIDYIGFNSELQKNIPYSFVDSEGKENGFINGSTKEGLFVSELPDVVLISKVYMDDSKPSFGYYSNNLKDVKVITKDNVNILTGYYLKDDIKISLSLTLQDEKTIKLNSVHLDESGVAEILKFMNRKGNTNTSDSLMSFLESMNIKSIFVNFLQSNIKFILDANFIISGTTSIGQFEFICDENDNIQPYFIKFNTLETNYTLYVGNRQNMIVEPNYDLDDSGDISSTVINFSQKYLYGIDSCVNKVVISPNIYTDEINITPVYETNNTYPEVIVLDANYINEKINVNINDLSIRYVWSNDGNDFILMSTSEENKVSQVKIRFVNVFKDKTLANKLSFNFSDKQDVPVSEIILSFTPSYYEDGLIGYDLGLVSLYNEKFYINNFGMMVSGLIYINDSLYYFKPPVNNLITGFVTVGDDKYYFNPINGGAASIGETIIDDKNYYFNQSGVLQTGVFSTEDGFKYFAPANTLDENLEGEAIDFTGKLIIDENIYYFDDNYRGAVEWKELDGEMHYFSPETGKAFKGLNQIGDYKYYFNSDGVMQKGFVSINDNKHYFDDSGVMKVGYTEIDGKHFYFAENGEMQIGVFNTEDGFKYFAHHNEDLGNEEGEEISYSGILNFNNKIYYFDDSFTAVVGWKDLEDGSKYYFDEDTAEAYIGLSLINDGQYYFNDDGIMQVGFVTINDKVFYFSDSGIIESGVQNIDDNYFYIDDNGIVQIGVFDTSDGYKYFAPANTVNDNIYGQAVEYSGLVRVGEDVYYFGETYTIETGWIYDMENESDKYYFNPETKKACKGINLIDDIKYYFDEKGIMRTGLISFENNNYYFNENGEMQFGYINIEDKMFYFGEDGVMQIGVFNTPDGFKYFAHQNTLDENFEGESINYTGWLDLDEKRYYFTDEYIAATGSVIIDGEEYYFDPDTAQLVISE
# Vc quorum ag = inducers of Vibrio cholerae quorum light production without autoinducers, primary screen, BH1578 luxS cqsA deficient, single point; V. cholerae BH1578 lux reporter, luminescence, 6 h; activation, % at 18.7 µM; 0.16% of 350,000 active; AID 588436, 2011; in the data active means activation mostly above about 9.7%, no sharp cut-off
# VHR inh abs = VHR1 phosphatase inhibitors, primary screen, biochemical, absorbance, uHTS; Dual specificity protein phosphatase 3 (Homo sapiens), P51452; recombinant VHR phosphatase, pNPP absorbance; inhibition, % at 13.3 µM; 0.52% of 290,000 active; in the data active means inhibition above about 50%
# * marks the source's active call; other numbers are inactive results; i = inactive; · = no result given; ! = not active in a repeat.
SMILES,PriA SSB inh,PrPC surface inh,CCHF vOTU inh,TcdB GH inh,Vc quorum ag,VHR inh abs
Nc1cc(=O)[nH]c(SCC(=O)Nc2ccccc2Sc2ccc(Cl)cc2)n1,5,1,4,10*,0,22
O=C(O)c1cc(Cl)ccn1,68*,·,·,·,·,·
O=C(O)c1ccc2c(c1)[C@@H]1C=CC[C@@H]1[C@H](c1ccccn1)N2,15,15,54*,·,0,·
Cc1cc(OC(=O)c2ccccc2[N+](=O)[O-])c([N+](=O)[O-])c(=O)[nH]1,99*,0,12,-1,0,21
CCn1nc([N+](=O)[O-])c(C(C#N)c2nc3cc(C(F)(F)F)ccc3s2)c(Cl)c1=O (stereo not drawn),73*,-31,27,·,0,9
Cc1nc(N)nc(-c2ccccn2)n1,20,·,·,·,·,·
ON=C1c2ccccc2-c2ccc(O)cc21,-7,-13,-11,15*,2,·
CSc1ccccc1C(=O)Nc1nc(-c2ccccn2)cs1,106*,·,·,·,·,·
COc1ccc(NC(=O)CSc2nc3ccccc3c(=O)n2Cc2cccs2)c(OC)c1,·,·,·,·,·,18
O=C(NCc1nnc(SCC(=O)N2CCOCC2)o1)c1ccccc1,56*,0,7,1,i,·
O=C(CNc1cccc(Cl)c1)c1ccc(Br)cc1,-3,14,12,1,0,51*
O=C(CCCc1ccccc1)N[C@H]1CC(=O)N(C2CC2)C1,-17,·,·,·,·,·
COc1ccc(OC)c(-c2csc(NC(=O)Cc3ccc(F)cc3)n2)c1,-5,14,-2,1,0,97
OCCCNC(=S)Nc1ccc2nc(-c3ccccn3)c(-c3ccccn3)nc2c1,72*,-33,-30,·,i,40
CCCOC(=O)NC1CCS(=O)(=O)C1 (stereo not drawn),-20,2,11,·,17*,27
Clc1cccc(Nc2ncnc3c2cnn3-c2ccccc2)c1,-18,12,8,2,0,37
COc1ccc(Cl)c2sc(NC(=O)CCOc3ccccc3)nc12,-1,·,·,·,·,·
c1ccc(-c2nc3ccccc3nc2-c2ccccn2)nc1,-6,-15,14,·,i,-4
CCC(=O)N1CC[C@@H]2[C@H]1c1cc(-c3ccc(OC)cc3)ccc1N(C)[C@H]2CO,·,·,·,11*,·,·
O=C(c1ccc2c(c1)N(Cc1ccccc1F)C(=O)c1ccccc1S2)N1CCOCC1,-11,2,2,10*,·,-9
Oc1ccc(C=Nc2ccc3ncccc3c2)c(O)c1,·,·,·,·,·,-10
CNC(=O)Cc1csc(NC(=O)c2ccc(OCc3ccc4ccccc4n3)cc2)n1,-16,·,·,·,·,·
COc1cccc2c1C(=O)c1c(O)c3c(c(O)c1C2=O)CC(O)(C(C)=O)CC3OC1CC(O)C(O)C(C)O1 (stereo not drawn),22,-50,4,-24,-6,·
COC(=O)c1ccc(C(=O)OC)c(NC(=O)c2ccc3c(c2)OCCO3)c1,-14,·,·,·,·,·
CC1(C)Cc2c(sc3ncn4c(=S)[nH]nc4c23)CO1,6,-2,2,22*,-2,4
SMILES,PriA SSB inh,PrPC surface inh,CCHF vOTU inh,TcdB GH inh,Vc quorum ag,VHR inh abs
Cc1ccc(/C=N/Nc2ccnc3cc(Cl)ccc23)c(C)c1,·,6,6,1,i,87*
Brc1ccc(C=Nc2ccc(Nc3ccccc3)cc2)s1,88*,·,·,·,0,8
COCCN1CCCc2ccc(NS(=O)(=O)c3ccc(C(C)(C)C)cc3)cc21,39*,·,·,·,·,·
O=C(NCCn1ccnc1)Nc1cccc(Cl)c1,40,·,·,·,·,·
CC(CCc1ccco1)Nc1ncc2c(=O)n(-c3ccccc3)c(=O)[nH]c2n1 (stereo not drawn),-9,·,·,·,·,·
O=C(O)c1cnn(-c2ccccc2)n1,-11,·,·,·,·,·
OCCN(CC(O)Cn1ccc2ccccc21)CC(O)Cn1ccc2ccccc21 (stereo not drawn),-11,-10,1,·,0,51*
CS(=O)(=O)c1ccc(CC(=O)Nc2nnc(Cc3ccc4c(c3)OCCO4)o2)cc1,47*,·,·,·,·,·
Oc1ccc(CCc2ccccn2)cc1,·,2,-9,14*,i,·
Cc1noc(C)c1CC(=O)NCc1cc(-c2ccc(F)cc2F)on1,-8,·,·,·,·,·
CCCCN(C(=O)NC(=O)Nc1ccccc1OCC)S(C)(=O)=O,10,4,-4,·,38*,35
Cc1ccc([N+](=O)[O-])cc1S(=O)(=O)Nc1ccc(-c2cn3c(n2)SCC3)cc1,39*,·,·,·,·,·
COc1ccc(OC)c(Nc2nc(CC(=O)NCCc3c[nH]c4ccccc34)cs2)c1,16*,·,·,·,·,·
Cc1ccc(F)cc1S(=O)(=O)Nc1cnc(N2CCN(c3ccccn3)CC2)nc1,7,·,·,·,·,·
CCCCNC(=O)CC(C(=O)N1CCc2ccccc21)n1ccnc1 (stereo not drawn),-9,-3,2,·,i,28
Cc1ccc(Cc2c(-c3ccc(C)cc3)nc3ccc(Cl)cn23)cc1,·,4,-4,11*,0,·
O=C(Nc1ccccc1F)c1ccc(Cn2cc(Cl)cn2)cc1,-1,6,-5,1,i,17
O=C(Nc1nc(-c2ccccn2)cs1)c1ccccc1[N+](=O)[O-],105*,·,·,·,·,·
COc1ccc(NC(=O)/C(=C\c2ccccc2)NC(=O)c2ccco2)cc1,-35,-7,23,1,0,22
CN(C)CCN(C(=O)c1ccc([N+](=O)[O-])o1)c1nc2cc3c(cc2s1)OCO3,-10,·,·,·,·,·
Cn1c(=O)c(C(=O)c2ccccc2)nc2ccccc21,-2,-6,3,·,0,52*
CCCc1nc(SCC(=O)Nc2ccc(N3CCOCC3)cc2)c2ccccc2n1,-5,18,-5,·,i,9
Cc1ccc(NC(=O)C(NC2CCCc3ccccc32)c2ccccc2)cc1Cl (stereo not drawn),-43,10,3,·,-6,2
Cc1ccc(C)c(S(=O)(=O)Nc2ccc3c(c2)C(=O)NCCO3)c1,-4,·,·,·,·,·
CC(=O)Oc1ccc2c(=O)c(-c3cnn(-c4ccccc4)c3)c(C(F)(F)F)oc2c1OC(C)=O,-5,·,·,·,·,·
O=Nc1c(O)n(Cc2cccc(Cl)c2)c2ccccc12,8,-11,9,·,30*,34
Cc1cc(C(=O)N2CCC(c3ccccn3)C2)no1 (stereo not drawn),-20,·,·,·,·,·
Cc1ccc2sc(NC(=O)CN3C(=O)CCC3=O)nc2c1C,104*,5,2,6,0,2
CC1CCN(c2nc3c(=O)[nH]c(N)nc3n2[C@@H]2O[C@H](CO)[C@@H](O)[C@H]2O)CC1,-1,4,-10,0,0,10
